# “And” between values parts separate entries of the source, which are not always exact repeats. Equal entries are not always repeated. Among all 220,000 compounds or so, about 16,000 (7.3%) were called active. Not shown: some 25% with an inconclusive outcome. Shown is part of a subset that was picked to be rich in actives. Unmarked numbers belong to inactive results. The call rests on the fitted dose curve; in most records, active means well fitted inhibition curve with a large enough effect (not every such curve was filed as active); inconclusive means small, poorly fitted or top-dose-only effect, or another doubt; inactive means no such curve, though single readings can be large or run the other way.
# Target: Aldehyde dehydrogenase 1A1 (Homo sapiens) (UniProt P00352)
# Sequence (P00352 whole entry, looked up): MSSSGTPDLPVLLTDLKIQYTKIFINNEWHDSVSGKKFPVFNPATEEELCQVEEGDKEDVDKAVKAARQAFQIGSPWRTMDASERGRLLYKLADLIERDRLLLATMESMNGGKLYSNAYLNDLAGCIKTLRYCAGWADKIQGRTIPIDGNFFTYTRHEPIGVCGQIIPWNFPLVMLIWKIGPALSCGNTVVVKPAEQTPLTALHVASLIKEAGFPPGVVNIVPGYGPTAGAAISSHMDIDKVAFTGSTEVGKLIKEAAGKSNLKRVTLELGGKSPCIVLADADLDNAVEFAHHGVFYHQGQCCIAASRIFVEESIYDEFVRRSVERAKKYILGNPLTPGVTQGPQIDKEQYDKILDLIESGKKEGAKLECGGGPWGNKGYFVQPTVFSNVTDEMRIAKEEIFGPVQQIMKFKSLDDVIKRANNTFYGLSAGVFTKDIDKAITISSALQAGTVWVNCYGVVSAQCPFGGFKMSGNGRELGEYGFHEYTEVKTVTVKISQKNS
# Assay: qHTS Assay for Inhibitors of Aldehyde Dehydrogenase 1 (ALDH1A1);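 on activity, negative = inhibition: plate controls were no enzyme wells and a reference inhibitor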
# Conditions: Purified ALDH1A1, NADH fluorescence, propionaldehyde substrate; series mostly up to 75.3 µM; activity, negative = inhibition: at the top concentration
# Potency means the concentration at half of the fitted maximal effect.
Compound,"activity, negative = inhibition",Potency
O=C(COC(=O)CNC(=O)c1ccco1)Nc1ccc(F)cc1,5.83%,
CCCCOc1ccc(N(CC(=O)NC(C)C)C(=O)CCC(=O)Nc2ccccn2)cc1,-2.58%,
CCOC(=O)/C(C#N)=C/c1cn(CCC(=O)O)nc1-c1ccc(Br)cc1,-2.01%,
O=C(CCc1ccc(S(=O)(=O)N2CCOCC2)cc1)NN=C1CCCCCCC1,-9.69%,
COc1ccccc1NC(=O)CSc1nnc(Cn2nnc(-c3ccccc3)n2)n1-c1ccccc1,,2.82 µM (active)
c1ccc(CN=C2Nc3ccccc3CS2)nc1,0.764%,
S=C(NCCc1ccccc1)NCC1CCCO1 (centres undefined),4.66%,
CCCCC[C@H](O)/C=C/[C@@H]1[C@@H](CC(=O)CCC(=O)O)[C@@H](O)C[C@H]1O,3.43%,
CN(C)NC(=O)c1csnc1-c1c(Cl)cccc1Cl,7.95%,
CCN(C(=O)CSc1ncn[nH]1)c1cccc2ccccc12,,25.1 µM (active)
S=c1[nH]nc(SCc2ccccc2Cl)c2[nH]cnc12,,0.0316 µM (active)
COC(=O)c1nn(-c2cccc(Cl)c2)ccc1=O,-5.16%,
O=C(c1ccc(F)cc1)N1CCC(n2nnc3ccccc32)CC1,-4.1%,
Cc1cccc(NS(=O)(=O)c2ccc(C)c(C(N)=O)c2)c1,-7.93%,
COCCn1c(C)cc(C(=O)CSc2nc3ccccc3c(=O)n2C(C)COC)c1C (centres undefined),5.36%,
Cn1c(=O)c2c(nc(SCC(=O)Nc3ccccc3N3CCCCC3)n2C)n(C)c1=O,-12.6%,
O=C(COC(=O)c1ccc[nH]c1=O)Nc1ccc2c(c1)OC(F)(F)O2,8.44%,
CNC(=O)c1ccc(NC(=O)c2cccc(C(F)(F)F)c2)cc1,2.1%,
CCOC(=O)C1=C(C)NC(=O)N(C(C)=O)C1c1ccc(Cl)cc1 (centres undefined),-0.324%,
Cc1cc(C)nc(N/N=C/c2c(C)oc3ccccc23)n1,1.58%,
Cc1nn(C)c(C)c1S(=O)(=O)N1CCC(CO)(Cc2ccc(Cl)cc2)CC1,7.34%,
CC1(C)CCc2nc(SCc3ccccc3)c(C#N)cc2C1,-2.69%,
COc1ccccc1C(=O)N1CC2(C)CC1CC(C)(C)C2 (centres undefined),-6.45%,
O=C(c1ccc(S(=O)(=O)N2CCOCC2)cc1)N1CCN(c2ccccc2)CC1,2.43%,
S=c1[nH]nc(COc2ccccc2)n1-c1ccccc1,11.3%,
Cc1cccc(C)c1NC(=O)CCCSc1nnc(-c2ccco2)n1-c1ccccc1,,25.1 µM (active)
CC1CCN(C(=O)c2ccc(S(=O)(=O)Cc3cc(F)ccc3F)c([N+](=O)[O-])c2)CC1,,7.08 µM (active)

Compound,"activity, negative = inhibition",Potency
CC(N)(C(=O)O)c1ccc(-c2nn[nH]n2)cc1 (centres undefined),-9.71%,
CCCC(=O)NC(=S)Nc1ccc(CN2CCOCC2)cc1,0.202%,
CSc1nc(N)c(C#N)c(-c2ccccc2Cl)c1C#N,,14.1 µM (active)
O=C1C[C@@H](O)[C@@H](O)[C@H]2[C@@H]3C(=O)N(Cc4ccc5c(c4)OCO5)C(=O)[C@@H]3CC[C@H]12,-12% [at 13.5 µM] and -15.2% [at 13.5 µM],
NS(=O)(=O)c1ccc(NC(=S)NNC(=O)c2cccs2)cc1,,12.6 µM (active)
O=C1CCCC2=C1C(c1cccs1)CC(=O)N2c1ccc(F)cc1 (centres undefined),2.98%,
O=[N+]([O-])c1cc(S(=O)(=O)Nc2cccc(Cl)c2)ccc1N=Nc1c(O)[nH]c2ccccc12,7.9%,
O=C(CCN1CCN(c2ccccc2)CC1)NNC(=S)Nc1ccccc1,-6.58%,
CC1=C(C)CC2C(=O)N(c3cccc4ccccc34)C(=O)C2C1 (centres undefined),,12.6 µM (active)
CCCOc1ccc(N2C(=O)CC(N(CCc3ccc(S(N)(=O)=O)cc3)C(C)=O)C2=O)cc1 (centres undefined),-10.9%,
Cn1c(CC(=O)Nc2ccccc2)nnc1SCC(=O)c1ccccc1,,7.08 µM (active)
C=CCOCCN(C)C1=NS(=O)(=O)c2ccccc21,11.4%,
COCCNC(=O)CCCn1c(=O)c2ccccc2n(Cc2cccc([N+](=O)[O-])c2)c1=O,25.2%,
N/C(=N\OC(=O)c1ccc([N+](=O)[O-])cc1)c1ccccn1,13.7%,
O=C(CSc1cccc[n+]1[O-])NCCCc1ccccc1,3.85%,
CCOc1ccc(NC(=O)CSc2nc3c(c(=O)n2-c2ccccc2OC)SCC3)cc1,,17.8 µM (active)
Cc1noc(C)c1S(=O)(=O)N(C)Cc1ccccc1,0.615%,
O=C(CSc1nc2ccccc2[nH]1)c1cccs1,4.01%,
Cc1ccc2cc(C)c(N3CCC(C)CC3)nc2c1,2.97%,
CCOC(=O)c1c(NC(=O)C2(C)Cc3ccccc3C(=O)O2)sc2c1CCCC2 (centres undefined),23.1%,
COc1ccc(S(=O)(=O)NC(C)C(=O)Nc2cccc([N+](=O)[O-])c2)cc1 (centres undefined),0.552%,
Cc1ccc2c(c1)C1CN(C)CCC1N2C(=S)Nc1ccc(OC(F)F)cc1 (centres undefined),-1.46%,
O=C(O)CCCC(=O)Nc1ccc(Oc2cccc(C(F)(F)F)c2)nc1,9.57%,
COc1ccc(NC(=O)CN2CCN(S(=O)(=O)c3ccc(F)cc3)CC2)cc1Cl,-1.89%,
CCCn1c(=O)c2ccccc2n2c(SCC(=O)/C(C#N)=C(\C)N)nnc12,1.09%,
CCn1c(SCC(=O)c2ccc3ccccc3c2)nnc1-c1cccs1,-10.3%,
Cc1cc(C)nc(/N=C2\NC(=O)CC(C(=O)O)N2c2ccc(Cl)cc2Cl)n1 (centres undefined),13.7%,
